The source of these data is PubChem BioAssay (Tox21).

The structures appear in SMILES notation. Values joined by “and” are separate entries in the source; they are usually repeats but may differ in a detail not shown here. Equal entries are not always repeated. Results filed as inconclusive are left out. Active and inactive are the calls of the source. Calls follow the shape of the dose curve; as a rule, active = well fitted activation curve with a large enough effect in the repeat runs; inconclusive = weak or mixed curves, or effect the other way; inactive = no such curve, though single readings can be large or run the other way.
% is scaled to controls: 0 for no effect and ±100 for the full control effect; potency is read from the fitted curve at half-maximal effect.

A short description of the assay: qHTS assay to identify small molecule agonists of the estrogen related receptor signaling pathway with the pleiotropic PPARgamma coactivator (PGC) from Tox21 10K library (AID 1224842). Also: nearly all actives have a fitted effect of over 15% in size. To be noted: PGC/ERR reporter cell line, luciferase ONE-Glo, 18 h; series mostly up to 92.4 µM; activation: at the top concentration. From the text: National Center for Advancing Translational Sciences [NCATS] NIH Chemical Genomics Center [NCGC] U.S. Environmental Protection Agency [EPA] National Institutes of Environmental Health Sciences [NIEHS] National Toxicology Program [NTP] Assay overview: Estrogen related receptors (ERRs), the first orphan nuclear receptors discovered, play an important role in the control of cellular energy metabolism. ERRs are required for high-energy production in response to the environmental challenges. The pleiotropic PPARgamma coactivator (PGC) is a major partner of ERR and a key regulator in energy homeostasis. Together they have been implicated in the etiology of metabolic disorders such as Type 2 diabetes and metabolic syndrome. ERR-alpha was also identified as an adverse marker for breast cancer progression; ERR-alpha-positive tumors have a poor prognosis. To screen and to identify environmental compounds that perturb the PGC/ERR signaling pathways could provide valuable information for potential therapeutic or preventive measures in the treatment of metabolic disease. For identifying PGC/ERR agonists, PGC/ERR cell line (provided by NTP) has been used to screen Tox21 10K library.
Assay Protocol Summary: The PGC/ERR cells were dispensed at 2,000 cells/5 ul/well in 1536-well white plates using a Multidrop dispenser. After the assay plates were incubated at a 37 C/5% CO2 incubator for 6 hours, 23 nL of compounds dissolved in DMSO, positive and negative controls or DMSO only was transferred to the assay plate by a pin tool. The plates were incubated at 37 C for 18 hours. 4 ul/well of One-Glo reagent was added into the assay plates using a Flying Reagent Dispenser. After 30-minute incubation at room temperature, the luminescence intensity in the plates was measured using a ViewLux plate reader.
For orientation: Quantitative high-throughput screening tests each substance at several concentrations.
Consider `CC(C)N1C(=O)N(c2ccccc2)CSC1=NC(C)(C)C`, for which the “activation” value was -17.3% (inactive). Turning to `ClC1=C(Cl)C2(Cl)C3C(Cl)C(Cl)CC3C1(Cl)C2(Cl)Cl` (stereo not given), the Potency entry is “inactive”. In the case of `ClC1=C(Cl)[C@]2(Cl)[C@@H]3[C@@H](Cl)[C@H](Cl)C[C@@H]3[C@@]1(Cl)C2(Cl)Cl`, the “activation” value is 0.329% (inactive). On the same count and under the same terms, with `Cc1cc(C)c(C2=C(OC(=O)CC(C)(C)C)C3(CCCC3)OC2=O)c(C)c1` the figure was -2.08% (inactive). For the compound `O=C(O)C1C2CCC(O2)C1C(=O)O` (stereo not given), the Potency is 55.1 µM (active) and 19.9 µM (active). Turning to `COC(=O)N(C(=O)N1COC2(C(=O)OC)Cc3cc(Cl)ccc3C2=N1)c1ccc(OC(F)(F)F)cc1` (stereo not given), the “activation” value is -17.8% [at 42.5 µM] (inactive). For the compound `CCOP(=S)(OCC)SCCS(=O)(=O)CC`, the “activation” value is -4.54% (inactive). For `CCCCCCCCCCCCCCCCCCn1cc[n+](C)c1`, the “activation” value was -34% (inactive). As to `OC(Cc1ccccc1Cl)(Cn1cncn1)C1(Cl)CC1` (stereo not given), the “activation” value was -11.3% (inactive).

As for `O=C1C=CC(=O)c2ccccc21`, the “activation” value is -37.5% (inactive).

Turning to `O=S(=O)(c1ccc(Cl)cc1)c1ccc(Cl)cc1`, the “activation” value was -14.9% (inactive). On to `Clc1ccc(C(c2ccccc2Cl)C(Cl)(Cl)Cl)cc1` (stereo not given), for which the Potency result is “inactive”. Consider `Oc1ccc(C(=C(Cl)Cl)c2ccc(O)cc2)cc1`, for which the “activation” value is -14.5% (inactive). The same measure, in the same setting: with `CCC(C)c1cc(C(C)(C)C)cc(-n2nc3ccccc3n2)c1O` (stereo not given) the figure was 2.58% [at 42.5 µM] (inactive); with `C[C@@H]1O[C@@H](O[C@@H]2C=C3CC[C@@H]4[C@H](CC[C@]5(C)[C@@H](c6ccc(=O)oc6)CC[C@]45O)[C@@]3(C)CC2)[C@H](O)[C@H](O)[C@H]1O`, -29.4% [at 42.5 µM] (inactive).

As to `O=c1[nH]c2ccccc2n1C1CCN(CCCC(c2ccc(F)cc2)c2ccc(F)cc2)CC1`, the Potency entry was “inactive”. Take `COP(=O)(OC)SCn1c(=O)oc2cc(Cl)cnc21`: the “activation” value was -15.9% (inactive). As for `CCSC(C)CC1CC(=O)C(/C(CC)=N/OC/C=C/Cl)=C(O)C1` (stereo not given), the “activation” value is -3.93% [at 42.5 µM] (inactive). In the case of `CC(C)(C)c1cc([N+](=O)[O-])cc(C(C)(C)C)c1O`, the “activation” value is -17.2% (inactive). As for `C=CC(=O)OCC(COC(=O)C=C)(COC(=O)C=C)COC(=O)C=C`, the “activation” value was -35.5% (inactive). Still for that read-out and setting: with `FC(F)(F)c1cccc(C2=CCN(CCc3ccc4ccccc4c3)CC2)c1` the figure was 8.59% [at 42.5 µM] (inactive). On to `Oc1ccc(C(c2ccc(O)cc2)(C(F)(F)F)C(F)(F)F)cc1`, for which the Potency entry is “inactive”. `CCOP(=S)(OCC)SCS(=O)(=O)CC`: the “activation” value was 0.63% (inactive). Same read-out and setting: in the case of `N#CCCC(Br)(C#N)CBr` (stereo not given) it was -30.9% (inactive); in that of `O=C1c2ccccc2C(=O)C1C(=O)C(c1ccccc1)c1ccc(Cl)cc1` (stereo not given), -24.5% (inactive).

As for `C=CC(=O)OCCCCOC(=O)C=C`, the Potency was 21.7 µM (active).

`Clc1ccc(C(Cl)(Cl)Cl)c(Cl)c1`: the “activation” value was -20.8% (inactive). Turning to `CS(=O)(=O)c1ccc(C(=O)C2C(=O)CCCC2=O)c([N+](=O)[O-])c1`, the “activation” value is 5.64% (inactive). Same read-out and setting: with `O=c1c(C2CC(c3ccc(-c4ccc(Br)cc4)cc3)Cc3ccccc32)c(O)sc2ccccc12` (stereo not given) the figure was -20.4% [at 42.5 µM] (inactive); with `O=C(CCl)Nc1ccccc1`, -36.7% (inactive); with `CCCN(CCC)c1c([N+](=O)[O-])cc(S(N)(=O)=O)cc1[N+](=O)[O-]`, -20.4% (inactive). The same measure, in the same setting: in the case of `CN(C)C1CSSSC1` it was -8.5% (inactive).

Take `COC12CC[C@@]3(C[C@@H]1C(C)(O)C(C)(C)C)[C@H]1Cc4ccc(O)c5c4[C@@]3(CCN1CC1CC1)[C@H]2O5` (stereo not given in full): the “activation” value was -33.4% (inactive). In the case of `C[C@@H]1CC[C@@]2(OC1)O[C@H]1[C@@H](O)[C@H]3[C@@H]4CC[C@H]5C[C@@H](O[C@@H]6O[C@H](CO)[C@H](O[C@@H]7O[C@H](CO)[C@@H](O)[C@H](O[C@@H]8OC[C@@H](O)[C@H](O)[C@H]8O)[C@H]7O[C@@H]7O[C@H](CO)[C@@H](O)[C@H](O[C@@H]8O[C@H](CO)[C@@H](O)[C@H](O)[C@H]8O)[C@H]7O)[C@H](O)[C@H]6O)[C@H](O)C[C@]5(C)[C@H]4CC[C@]3(C)[C@H]1[C@@H]2C`, the “activation” value was -38.1% (inactive). Same read-out and setting: with `O=[N+]([O-])c1ccc(Oc2ccc(C(F)(F)F)cc2[N+](=O)[O-])cc1` the figure was -7.45% (inactive). The same measure, in the same setting: with `Cn1cc(C2=C(c3cn(C4CCN(Cc5ccccn5)CC4)c4ccccc34)C(=O)NC2=O)c2ccccc21` the figure was -11.2% [at 42.5 µM] (inactive). As for `[Cl][Sn]([c]1ccccc1)([c]1ccccc1)[c]1ccccc1`, the activation was -35.3% [at 19 µM] (inactive).

Take `CC(C)Oc1cccc(NC(=O)c2ccccc2C(F)(F)F)c1`: the “activation” value is -14.6% (inactive). On the same count and under the same terms, in the case of `CC(=O)C(Cl)(Cl)Cl` it was -27.4% (inactive); in that of `Oc1c(Cl)c(Cl)cc(Cl)c1Cl`, -23.8% (inactive).
